# Test results reported in the supplement of paper PMC6555819.
# Key:
# Test in all cases: PBM binding z-score (relative to random genomic background probes); higher = stronger binding; sequences stand for … in GC…GCGATTGACAGCGTAGAATGAAGG
# [1] = test system: PPARg:RXRa DBDmut IVT, anti-RXR (DBD mutation: RXRa K156A/R161A, NR concentration 270 nM, RXRa partner concentration 90 nM)
# In short: (§1)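 Custom Agilent 4×180K protein-binding microarrays carried double-stranded probes, each with a 34-nt variable region. These regions held direct-repeat seeds, single-nucleotide variants, half-site ablations and random human genomic background sequences. Ligand-free nuclear receptor dimers were incubated on the arrays for 1 h, antibodies against each partner (one per run) detected binding, and scanned fluorescence was regression-normalized. Binding z-scores take the random background probes as reference.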
# [2] = test system: PPARg:RXRa IVT, anti-PPARg (NR concentration 270 nM, RXRa partner concentration 90 nM)
# In short: as §1
# [3] = test system: PPARg DBDmut:RXRa IVT, anti-PPARg (DBD mutation: PPARg1 K132A/R137A, NR concentration 270 nM, RXRa partner concentration 90 nM)
# In short: as §1
# [4] = test system: PPARg DBDmut IVT, anti-PPARg (DBD mutation: PPARg1 K132A/R137A, NR concentration 270 nM)
# In short: as §1
# [5] = test system: PPARg homodimer (NR concentration 180 nM)
# In short: as §1
# [6] = test system: PXR:RXRa (NR concentration 270 nM, RXRa partner concentration 90 nM)
# In short: as §1
# [7] = test system: PXR homodimer (NR concentration 270 nM)
# In short: as §1
# [8] = test system: RARa:RXR (NR concentration 270 nM, RXRa partner concentration 90 nM)
# In short: as §1
# [9] = test system: RARa homodimer (NR concentration 270 nM)
# In short: as §1
# [10] = test system: RARb:RXRa (NR concentration 270 nM, RXRa partner concentration 90 nM)
# In short: as §1
# [11] = test system: RARb homodimer (NR concentration 270 nM)
# In short: as §1
# [12] = test system: RARg:RXRa (NR concentration 270 nM, RXRa partner concentration 90 nM)
# In short: as §1
# [13] = test system: RARg homodimer (NR concentration 270 nM)
# In short: as §1
# [14] = test system: RXRa DBDmut IVT, anti-RXR (DBD mutation: RXRa K156A/R161A, NR concentration 90 nM)
# In short: as §1
# [15] = test system: RXRa homodimer (NR concentration 180 nM)
# In short: as §1
# [16] = test system: THRa:RXRa (NR concentration 90 nM, RXRa partner concentration 90 nM)
# In short: as §1
# [17] = test system: THRa homodimer (NR concentration 90 nM)
# In short: as §1
# [18] = test system: VDR homodimer (NR concentration 270 nM)
# In short: as §1
Sequence,PBM binding z-score [1],PBM binding z-score [2],PBM binding z-score [3],PBM binding z-score [4],PBM binding z-score [5],PBM binding z-score [6],PBM binding z-score [7],PBM binding z-score [8],PBM binding z-score [9],PBM binding z-score [10],PBM binding z-score [11],PBM binding z-score [12],PBM binding z-score [13],PBM binding z-score [14],PBM binding z-score [15],PBM binding z-score [16],PBM binding z-score [17],PBM binding z-score [18]
CCCACTGGGGCAGAAAGGTTACCATACCATCCGG,2.2,3.8,-0.946,-0.994,1.02,0.703,-0.212,1.59,-0.0999,1.86,2.2,1.52,1.63,-1.65,1.6,1.01,-0.221,-0.41
TCTTGTAGATCAACGGGAGGTTAAGAAAGATCGA,2.28,0.974,0.226,-0.0514,0.14,0.94,0.02,1.14,0.281,0.648,0.654,1.49,0.307,0.748,1.06,1.11,-0.165,-0.124
TCTAATTGGTCAAAGGTCACACACTCGAAATGCG,3.57,6.22,4.31,4.82,12.2,6.35,1.5,7.91,5.86,5.27,4.96,7.28,6.41,2.51,8.16,4.13,2.44,3.16
CCTATTAGTAGACCATAAGGGCAACCGAAGCTCG,1.88,1.11,0.0545,0.0708,1.4,0.71,0.501,0.768,1.33,1.25,1.65,0.962,0.835,0.475,0.769,1.57,1.11,0.68
TCCAGTAGGTTACCAATGGGGCATTCAGCTTTCT,4.6,4.34,-0.355,-0.253,0.0888,0.286,-0.589,0.451,-0.883,1.31,0.751,1.45,0.608,0.663,0.815,0.145,-0.653,-0.528
TCGAGTAGGTTATTCGGGGCATTCAGCCAACATA,3.04,2.49,-0.276,-0.446,-0.00227,0.948,0.669,0.746,-0.612,0.781,0.766,0.44,0.448,0.744,0.31,2.61,0.314,0.9
GCATATAGCTAATACAAGGTGAAAGTCCGATTGT,0.11,0.315,0.87,-0.0254,0.259,0.262,0.241,0.651,0.533,0.107,0.396,0.366,0.451,0.494,0.476,1.43,0.866,0.162
ACTAGCAGGCCAAGGGTCACTCATGATTAGTCCG,1.25,3.63,0.294,-0.197,2.62,3,-0.0152,4.04,0.642,3.41,3.68,4.01,3.58,0.479,4.18,2.31,0.0224,1.07
CGGCCAAGGTCAGAGAGGTCAGTGAATGCCGAGT,3.09,3.49,-0.798,-1.36,3.78,5.99,12,5.43,1.18,5.21,5.45,6.22,7.62,3.44,6.21,4.17,2.42,5.9
GCGACTCGGGCAAAGCAGGTTACCATAAGGTTGG,0.437,0.613,-1.22,-1.92,-0.783,-0.339,-0.681,0.418,-0.821,0.403,0.473,0.453,0.464,-0.723,0.252,1.87,-0.264,-0.533
TGAATGAGGTTATAAGACCAGGGAACGTTGCAAA,1.18,1.75,0.985,0.561,0.257,0.794,-0.0148,1.33,0.0796,1.29,0.0287,1.39,0.814,0.698,1.99,1.77,-0.0902,0.336
CCTGCTAGGTCAATGCTCAGCTAAAGCAGCTCGC,4.63,3.35,0.0583,-0.86,0.329,0.498,-0.943,1.19,-0.48,3.61,2.37,3.14,4.3,1.92,1.47,1.97,0.173,-0.26
CTTCAAAGTTCAAGGTAACGTAACAGAAAGCAGC,0.401,1.36,0.994,1,2.93,4.18,2.67,3.32,1.72,5.1,3.62,5.19,6.14,4.34,4.62,2.96,1.34,3.44
CGCCCAAGGTCAAGGTCAGTGAAAGAGACTCGAA,3.15,4.18,0.61,-0.556,3.84,4.83,0.538,5.32,1.22,5.62,5.33,6.54,7.08,3.25,6.2,4.42,3.53,2.96
GTACCAAGGTGAGTAGGTCGTTGATGAGTAGGCG,1.77,2.68,-0.145,-1.14,0.691,0.089,0.0427,0.391,0.166,1.16,1.15,0.89,0.657,-0.673,0.551,0.995,0.258,0.112
AGAGCGAGGGCAATGAGTTGATAGCACGGGTGGC,0.771,0.253,0.00949,-1.18,-0.656,1.38,4.01,0.0108,-1,2.13,0.903,1.19,1.31,1.48,0.736,0.613,-0.514,2.82
TAGCCCAGGTCATGGGCCAGTATACCACGCGAAC,0.271,2.71,0.391,-0.431,0.53,2.24,-0.39,2.96,0.0198,3.78,2.61,4.42,4.43,0.576,4.06,3.69,2.3,1.08
GATACAGGTTCAGCTAGAGGCCAGAGTATGGAAA,-0.632,-0.397,-0.984,-1,0.61,1.19,-0.0373,1.64,0.321,1.35,1.13,4.48,1.11,3.05,1.33,1.16,-0.412,2.29
TCGAGTAGGTTACCAATGGGGCCTTCAGCTTTCT,3.36,2.22,-0.652,-1.23,-0.653,-0.289,-1.01,0.0831,-1.27,0.653,0.0421,0.0942,-0.234,0.173,0.293,-0.167,-0.919,-0.944
TAGCCTAGGTCATCCAGGGGCCAGTATAGAAAGC,1.23,2.73,0.724,-0.3,1.93,2.6,-0.246,3.55,0.127,3.98,3.71,6.41,5.07,0.731,2.94,3.55,0.878,0.913
ACTTGTTGGTCAGCTGAGGTCACACACAATTCGG,1.72,2.7,1.08,0.437,2.22,5.63,1.27,4.54,0.13,3.71,4.48,4.18,4.01,1.38,3.99,5.15,5.03,3.16
CGTCCAAGGTCAGTGCTAGGTCAGTGAAAGCATT,2.24,2.77,-0.328,-1.29,3.27,3.4,0.647,4.37,0.898,4.79,4.72,6.51,6.07,2.72,4.15,3.98,2.41,2
CATAGCAGGCCAGGGTCACTCAAGCATTTCGCTT,1.4,2.14,-0.201,-0.525,1.38,2.93,-0.247,3.63,-0.0529,2.79,3.09,3.13,2.89,0.718,3.61,3.07,1.43,1.81
CCTAGCAGGCCAGGGACACTCAAGCATTTCGCTT,0.0615,-0.258,-0.983,-1.15,-0.379,-0.644,-0.46,-0.225,-0.182,0.347,0.112,-0.238,-0.144,-0.269,-0.377,0.512,0.193,-0.34
GCTATTAGTTGAAAGGGCAACCTAATGATTCTCG,0.686,0.831,0.904,0.354,0.978,0.94,0.54,1.56,0.795,2.02,2.01,1.35,1.38,0.966,1.24,0.901,-0.0101,0.284
TTACCAAGGTGAAGTTCGTTGATCCCTCTGTAGA,2.04,2.68,0.229,0.131,0.308,1.23,0.329,0.86,-0.298,1.75,1.18,0.78,0.824,1.02,0.97,1.8,0.676,1.66
ATCTCTAGGAAAGACTCAGTTCAGTGAAGAACGC,-0.0594,-0.318,0.245,0.852,0.978,0.737,1.37,0.199,0.964,0.144,0.415,-0.181,0.129,0.549,-0.107,0.203,0.155,1.33
GCTTGTAGATCAAGGCTAAGAAAGACTAAGCTAA,0.902,-0.107,-0.0292,-0.466,-1.05,-0.743,-0.42,-0.679,-0.656,-0.482,-0.854,-0.533,-0.429,-0.427,-0.497,-0.5,-1.37,-0.708
GCTAACGGGTCAAAGGTTATAGCATGAATAGAAT,3.51,5.64,0.399,0.838,1.81,5.59,0.2,7.51,0.254,4.19,3.09,6.57,4.55,1.87,8.85,3.65,-0.286,1.33
